Assay [1] concerns the target Nuclear receptor coactivator 3 (Homo sapiens) (UniProt Q9Y6Q9). The experiment in a line: NCOA3 GAL4-fusion reporter inhibition – cell-based, luminescence, quadruplicate, confirmation (AID 588792;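 active = mean inhibition over 43.08%, the solvent-only control mean plus 3 SD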;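 note: 0% = DMSO treated cells and 100% = gossypol at 36 µM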). The conditions noted are these: HEK293 GAL4-SRC3 luciferase reporter, at 3.6 µM, hits give high values. Background: In a reporter assay the amount or activity of a reporter protein is the signal.

In assay [2] the test system is transactivating tegument protein VP16 (Human herpesvirus 1), Gal4-VP16 luciferase reporter. The experiment in a line: repression of VP16-driven luciferase reporter – cell-based, luminescence, high throughput, counter-screen for SRC3 inhibitor project (AID 588794; in the data active = inhibition above about 30%). The conditions noted are these: mammalian cells, at 3.6 µM, hits give high values.
Assay [3] deals with Nuclear receptor coactivator 1 (Homo sapiens) (UniProt Q15788). The assay is described as follows: NCOA1 GAL4-fusion reporter inhibition – cell-based, luminescence, quadruplicate, confirmation (AID 588820;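 active = mean inhibition above 46.68%, the untreated control wells mean plus 3 SD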;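 note: 0% = DMSO wells and 100% = gossypol 36 µM treated wells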). To be noted: HEK293 GAL4-SRC1 luciferase reporter, at 3.6 µM, hits give high values.
Assay [4] can be described thus: repression of VP16-driven luciferase reporter – cell-based, luminescence, high throughput, counter-screen for SRC1 inhibitor project (AID 588824; in the data active = inhibition above about 25%). To be noted: cell-based VP16 transactivation luciferase luminescence; at 3.6 µM; hits give high values.
Assay [5] can be described thus: StAR promoter reporter inhibitors, counter-screen for LRH-1 inverse agonist project, cell-based, luminescence, high throughput (AID 651611; in the data active = inhibition above about 28%). The conditions noted are these: StAR promoter luciferase reporter counterscreen, at 3.6 µM, hits give high values. In general terms: The purpose of a counterscreen is to sort out artefacts and off-target activity.
For assay [6], the target named is Nuclear receptor subfamily 5 group A member 2 (Homo sapiens) (UniProt O00482). The assay is described as follows: NR5A2 activity suppression in reporter cells – cell-based, luminescence, confirmation (AID 651613; in the data active = inhibition above about 42%;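 note: HEK293T cells co-transfected with LRH-1 and StAR promoter luciferase reporter; 0% = vehicle wells and 100% = parental cells lacking receptor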). To be noted: cell-based LRH-1 luciferase reporter, inverse agonism; at 3.6 µM; hits give high values.
Assay [7] addresses Steroidogenic factor 1 (Homo sapiens) (UniProt Q13285). The assay is described as follows: inverse agonism at SF1 nuclear receptor – cell-based, luminescence, high throughput, counter-screen for LRH-1 inverse agonist project (AID 651614).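 Note: cells cotransfected with StAR promoter reporter and SF1 expression vector; 0% = vehicle on cells with receptor and 100% = vehicle on cells lacking receptor.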 To be noted: cell-based SF1 luciferase reporter, at 3.6 µM, hits give high values.
The nature of assay [8]: compounds suppressing VP16-driven luciferase signal – cell-based, luminescence, high throughput, counter-screen for LRH-1 inverse agonist project (AID 651615; in the data active = inhibition above about 33%). The conditions noted are these: Gal4-VP16 luciferase reporter cells, at 3.6 µM, hits give high values.
Assay [9] has as its system transactivating tegument protein VP16 (Human herpesvirus 1). The experiment in a line: compounds suppressing VP16-driven luciferase signal – cell-based, luminescence, single concentration, counter-screen for SRC2 inhibitor project (AID 652007; in the data active = inhibition above about 36%). To be noted: cell-based VP16 transactivation luciferase reporter, at 8.9 µM, hits give high values.
Assay [10] has as its target Nuclear receptor coactivator 2 (Homo sapiens) (UniProt Q15596). The assay is described as follows: inhibition of GAL4-SRC2 driven luciferase expression – cell-based, luminescence, HEK293, triplicate, confirmation (AID 652008;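 active = mean inhibition above 46.5%, the solvent-only control mean plus 3 SD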;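 note: 0% = DMSO-treated cells and 100% = Gossypol at 36 µM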). The conditions noted are these: HEK293 GAL4-SRC2 luciferase reporter, at 8.9 µM, hits give high values.

Unmarked numbers belong to inactive results. Active and inactive are the calls of the source. Cut-off read from the data, not from the text of the source, unless noted: active = inhibition above about 44%; inactive = the rest.

Steroidogenic factor 1 (Homo sapiens), sequence (Q13285 whole entry, looked up, the tested form may be a part): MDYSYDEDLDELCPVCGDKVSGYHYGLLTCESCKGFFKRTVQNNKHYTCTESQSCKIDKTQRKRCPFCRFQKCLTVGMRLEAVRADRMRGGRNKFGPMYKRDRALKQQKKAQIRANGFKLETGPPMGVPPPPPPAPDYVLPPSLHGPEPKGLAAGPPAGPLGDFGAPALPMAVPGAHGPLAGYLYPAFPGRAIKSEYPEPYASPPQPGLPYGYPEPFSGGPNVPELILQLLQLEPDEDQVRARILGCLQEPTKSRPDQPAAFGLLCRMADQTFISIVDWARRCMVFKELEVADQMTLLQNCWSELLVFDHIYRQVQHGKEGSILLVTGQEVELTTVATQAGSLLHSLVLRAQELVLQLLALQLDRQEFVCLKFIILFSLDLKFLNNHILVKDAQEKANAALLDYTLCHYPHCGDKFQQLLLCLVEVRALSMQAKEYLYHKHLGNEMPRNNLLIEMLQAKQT
Nuclear receptor coactivator 3 (Homo sapiens), sequence (Q9Y6Q9 whole entry, looked up, the tested form may be a part): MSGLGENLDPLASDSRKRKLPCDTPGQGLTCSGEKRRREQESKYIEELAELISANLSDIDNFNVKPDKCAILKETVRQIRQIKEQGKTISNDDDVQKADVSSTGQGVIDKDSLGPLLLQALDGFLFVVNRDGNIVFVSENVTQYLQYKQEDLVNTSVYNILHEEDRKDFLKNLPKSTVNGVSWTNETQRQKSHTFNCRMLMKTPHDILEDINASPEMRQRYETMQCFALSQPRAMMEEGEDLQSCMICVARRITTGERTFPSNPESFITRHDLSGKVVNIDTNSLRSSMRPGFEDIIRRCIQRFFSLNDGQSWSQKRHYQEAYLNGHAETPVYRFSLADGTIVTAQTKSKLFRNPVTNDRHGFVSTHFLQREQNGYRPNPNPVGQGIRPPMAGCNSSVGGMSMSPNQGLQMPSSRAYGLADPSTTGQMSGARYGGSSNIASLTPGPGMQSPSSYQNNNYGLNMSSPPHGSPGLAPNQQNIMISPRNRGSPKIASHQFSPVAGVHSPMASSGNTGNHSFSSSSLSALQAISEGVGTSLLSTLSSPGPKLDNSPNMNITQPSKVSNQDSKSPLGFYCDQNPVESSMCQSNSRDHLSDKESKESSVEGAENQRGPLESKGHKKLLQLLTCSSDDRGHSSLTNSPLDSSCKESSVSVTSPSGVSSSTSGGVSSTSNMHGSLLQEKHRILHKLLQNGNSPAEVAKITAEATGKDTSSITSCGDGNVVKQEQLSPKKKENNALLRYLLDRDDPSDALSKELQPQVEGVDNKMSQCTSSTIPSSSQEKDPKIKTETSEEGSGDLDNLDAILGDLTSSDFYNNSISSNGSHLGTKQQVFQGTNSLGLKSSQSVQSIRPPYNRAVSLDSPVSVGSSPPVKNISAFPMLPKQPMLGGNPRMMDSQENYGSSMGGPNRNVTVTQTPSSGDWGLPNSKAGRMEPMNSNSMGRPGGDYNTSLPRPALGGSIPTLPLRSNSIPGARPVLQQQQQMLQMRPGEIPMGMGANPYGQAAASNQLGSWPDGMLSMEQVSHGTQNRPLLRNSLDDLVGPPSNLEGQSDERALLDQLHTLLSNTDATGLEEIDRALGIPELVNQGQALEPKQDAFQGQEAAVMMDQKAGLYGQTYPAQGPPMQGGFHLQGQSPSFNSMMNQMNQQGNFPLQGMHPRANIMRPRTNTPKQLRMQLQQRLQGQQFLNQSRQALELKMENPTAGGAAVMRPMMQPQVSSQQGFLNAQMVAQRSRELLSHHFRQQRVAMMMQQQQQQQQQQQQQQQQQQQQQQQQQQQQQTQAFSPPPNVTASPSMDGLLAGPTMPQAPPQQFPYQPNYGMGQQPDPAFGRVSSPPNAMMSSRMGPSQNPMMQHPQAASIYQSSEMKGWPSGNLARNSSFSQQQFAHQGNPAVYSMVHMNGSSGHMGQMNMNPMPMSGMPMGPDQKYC
Nuclear receptor coactivator 1 (Homo sapiens), sequence (Q15788 whole entry, looked up, the tested form may be a part): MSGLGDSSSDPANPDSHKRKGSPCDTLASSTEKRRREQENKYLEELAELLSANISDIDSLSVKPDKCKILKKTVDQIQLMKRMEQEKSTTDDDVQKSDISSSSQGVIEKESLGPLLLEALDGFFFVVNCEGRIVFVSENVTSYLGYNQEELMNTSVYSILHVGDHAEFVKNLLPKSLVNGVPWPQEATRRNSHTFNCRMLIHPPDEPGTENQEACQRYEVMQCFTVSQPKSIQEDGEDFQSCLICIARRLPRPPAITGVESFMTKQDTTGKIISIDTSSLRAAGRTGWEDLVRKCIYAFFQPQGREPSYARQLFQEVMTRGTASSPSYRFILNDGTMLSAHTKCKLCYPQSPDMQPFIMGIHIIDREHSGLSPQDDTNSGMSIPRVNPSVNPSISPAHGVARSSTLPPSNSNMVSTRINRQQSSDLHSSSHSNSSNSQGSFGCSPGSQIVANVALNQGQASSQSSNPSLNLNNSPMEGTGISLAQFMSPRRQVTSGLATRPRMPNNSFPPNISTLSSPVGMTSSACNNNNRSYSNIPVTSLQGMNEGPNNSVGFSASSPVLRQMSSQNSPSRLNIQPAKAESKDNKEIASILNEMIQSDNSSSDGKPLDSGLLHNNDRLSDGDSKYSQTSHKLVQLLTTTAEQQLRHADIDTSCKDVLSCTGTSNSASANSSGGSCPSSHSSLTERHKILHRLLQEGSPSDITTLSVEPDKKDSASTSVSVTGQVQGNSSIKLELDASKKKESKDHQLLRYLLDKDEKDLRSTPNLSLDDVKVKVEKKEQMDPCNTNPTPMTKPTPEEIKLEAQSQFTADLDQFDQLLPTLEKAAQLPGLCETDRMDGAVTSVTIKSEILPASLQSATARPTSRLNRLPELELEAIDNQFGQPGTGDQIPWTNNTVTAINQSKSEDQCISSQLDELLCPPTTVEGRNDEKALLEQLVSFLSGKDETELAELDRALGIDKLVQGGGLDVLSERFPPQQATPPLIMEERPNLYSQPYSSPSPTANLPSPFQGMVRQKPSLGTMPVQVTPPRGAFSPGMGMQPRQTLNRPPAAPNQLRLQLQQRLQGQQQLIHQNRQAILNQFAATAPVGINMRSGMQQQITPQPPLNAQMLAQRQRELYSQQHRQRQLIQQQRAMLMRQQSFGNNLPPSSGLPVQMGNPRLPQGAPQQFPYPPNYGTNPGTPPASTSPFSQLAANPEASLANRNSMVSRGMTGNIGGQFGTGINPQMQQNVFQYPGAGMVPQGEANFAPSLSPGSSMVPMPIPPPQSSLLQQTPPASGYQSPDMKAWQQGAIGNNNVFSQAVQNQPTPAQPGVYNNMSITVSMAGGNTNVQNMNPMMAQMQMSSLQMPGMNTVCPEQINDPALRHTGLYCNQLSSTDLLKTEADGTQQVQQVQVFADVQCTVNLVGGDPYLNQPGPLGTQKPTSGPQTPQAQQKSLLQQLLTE
Nuclear receptor coactivator 2 (Homo sapiens), sequence (Q15596 whole entry, looked up, the tested form may be a part): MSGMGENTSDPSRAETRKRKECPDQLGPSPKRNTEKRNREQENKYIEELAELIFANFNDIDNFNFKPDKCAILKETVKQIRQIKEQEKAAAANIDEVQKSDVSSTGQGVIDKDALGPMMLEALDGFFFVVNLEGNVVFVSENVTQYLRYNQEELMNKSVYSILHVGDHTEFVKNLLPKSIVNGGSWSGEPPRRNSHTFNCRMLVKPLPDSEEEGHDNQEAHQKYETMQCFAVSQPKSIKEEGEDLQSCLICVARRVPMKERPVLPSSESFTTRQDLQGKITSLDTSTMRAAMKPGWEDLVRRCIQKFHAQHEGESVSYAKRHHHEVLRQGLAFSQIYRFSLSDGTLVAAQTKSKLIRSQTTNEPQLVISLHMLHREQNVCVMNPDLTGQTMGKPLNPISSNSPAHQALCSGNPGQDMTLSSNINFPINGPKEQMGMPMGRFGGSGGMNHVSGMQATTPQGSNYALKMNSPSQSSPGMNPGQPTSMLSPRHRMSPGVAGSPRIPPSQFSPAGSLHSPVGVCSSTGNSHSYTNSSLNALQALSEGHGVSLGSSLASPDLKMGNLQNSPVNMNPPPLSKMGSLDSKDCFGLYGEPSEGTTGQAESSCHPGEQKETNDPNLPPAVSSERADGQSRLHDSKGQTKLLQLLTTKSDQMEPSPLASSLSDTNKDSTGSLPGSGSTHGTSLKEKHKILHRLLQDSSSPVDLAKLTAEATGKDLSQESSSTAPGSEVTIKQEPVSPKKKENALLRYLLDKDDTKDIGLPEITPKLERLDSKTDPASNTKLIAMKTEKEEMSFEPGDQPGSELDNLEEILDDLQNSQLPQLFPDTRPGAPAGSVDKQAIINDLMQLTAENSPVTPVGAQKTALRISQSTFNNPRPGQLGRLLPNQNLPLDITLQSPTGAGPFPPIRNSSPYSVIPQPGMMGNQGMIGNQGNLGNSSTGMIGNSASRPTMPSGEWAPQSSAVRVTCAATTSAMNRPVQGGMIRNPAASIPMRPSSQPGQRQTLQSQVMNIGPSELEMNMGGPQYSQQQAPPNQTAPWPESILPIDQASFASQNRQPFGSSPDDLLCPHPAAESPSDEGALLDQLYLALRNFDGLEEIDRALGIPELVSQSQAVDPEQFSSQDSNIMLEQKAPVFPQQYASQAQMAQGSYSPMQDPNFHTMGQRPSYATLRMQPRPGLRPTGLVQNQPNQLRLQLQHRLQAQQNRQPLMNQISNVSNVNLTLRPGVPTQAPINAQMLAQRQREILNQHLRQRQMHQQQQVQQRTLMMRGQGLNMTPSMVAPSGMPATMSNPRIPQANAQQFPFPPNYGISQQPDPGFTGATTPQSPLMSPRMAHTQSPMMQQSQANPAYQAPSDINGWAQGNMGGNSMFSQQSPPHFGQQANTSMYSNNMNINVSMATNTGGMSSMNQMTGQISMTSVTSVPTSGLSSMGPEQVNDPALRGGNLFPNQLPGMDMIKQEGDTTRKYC

For `CC(C)(C)c1ccc(C(=O)N2CCCCCC2=O)cc1`, the inhibition is 58% (active) in [1]; 41% (active) in assay [2]; 35.8% in [3]; 33.1% (active) in [4]; 45.6% (active) in [5]; 62.1% (active) in [6]. Also, the inhibition was 56.1% (active) in assay [7], 56.4% (active) in [8], 63.6% (active) in [9] and 89.2% (active) in assay [10].

Take `Cc1ccc(-c2nc(-c3ccccn3)no2)cc1`: the inhibition is 59.3% (active) in [1]; 48.7% (active) in assay [2]; 29% in assay [3]; 43.9% (active) in assay [4]; 39.1% (active) in assay [5]; 11% in assay [6]. Further, the inhibition was 52% (active) in assay [7], 25% in assay [8], 66.8% (active) in assay [9] and 85.5% (active) in assay [10].

For `Cc1nn(-c2ccccc2Cl)c(Cl)c1/C=N/Nc1nc2ccccc2s1`, the inhibition was 64.1% (active) in assay [1]; 73.5% (active) in assay [2]; 48.1% (active) in [3]; 57.4% (active) in assay [4]; 82.7% (active) in assay [5]; 21.8% in assay [6]. Further, the inhibition in assay [7] is 73.5% (active); in assay [8] it was 58.5% (active); in assay [9] it was 82.7% (active); in [10], 91.7% (active).

`CCCC(=O)Nc1ccc(C(=O)N/N=C/c2ccc([N+](=O)[O-])o2)cc1`: the inhibition in [1] was 88.8% (active); in [2], 69.5% (active); in assay [3], 74.8% (active); in assay [4] it was 66.5% (active); in assay [5], 86.9% (active); in assay [6], 102% (active). The inhibition is 95.1% (active) in assay [7], 80.5% (active) in [8], 23.3% in assay [9] and 53.8% (active) in [10].

As for `Cc1c(C)c2ccc(OCC(=O)Nc3ccccn3)c(C)c2oc1=O`, the inhibition was 78.5% (active) in [1]; 72.3% (active) in assay [2]; 50.1% (active) in assay [3]; 59.6% (active) in assay [4]; 67.5% (active) in assay [5]; 68.8% (active) in [6]. The inhibition in [7] is 76.4% (active); in assay [8], 69.7% (active); in assay [9], 81.3% (active); in assay [10], 90.3% (active).

Regarding `O=C(CN1C(=O)c2ccccc2S1(=O)=O)c1ccc2c(c1)OCCO2`, the inhibition in assay [1] was 87.8% (active); in [2], 89.7% (active); in assay [3], 64% (active); in assay [4] it was 84.8% (active); in [5], 85.1% (active); in assay [6], 86.3% (active). Moreover, the inhibition in assay [7] was 84.5% (active); in [8] it was 84.4% (active); in assay [9], 91.4% (active); in [10], 95.2% (active).

Turning to `Cc1cc(C)c(C#N)c(SCc2nnc(-c3ccccc3)o2)n1`, the inhibition in [1] was 66.3% (active); in assay [2], 59.8% (active); in [3], 38.8%; in [4] it was 32.9% (active); in [5] it was 33.1% (active); in assay [6], -23.7%. In addition, the inhibition in [7] was 27.9%; in assay [8], 15.5%; in [9] it was 46.2% (active); in assay [10], 82.9% (active).

For the molecule `O=C(NCc1cccnc1)/C(=C\c1ccc(-c2ccc(Br)cc2)o1)S(=O)(=O)c1ccccc1`, the inhibition was 72.6% (active) in assay [1]; 56.9% (active) in [2]; 51.7% (active) in [3]; 55.1% (active) in assay [4]; 62.3% (active) in assay [5]; 92.3% (active) in [6]. The inhibition is 82% (active) in [7], 80.8% (active) in assay [8], 71.1% (active) in [9] and 68.7% (active) in assay [10].

In the case of `CSC1SCC2C(=O)N(C)C(C(C)C)C(=O)OCC(NC(=O)c3cnc4ccccc4n3)C(=O)NC(C)C(=O)N(C)C1C(=O)N(C)C(C(C)C)C(=O)OCC(NC(=O)c1cnc3ccccc3n1)C(=O)NC(C)C(=O)N2C` (stereo not given), the inhibition was 96.8% (active) in [1]; 96.7% (active) in assay [2]; 85.7% (active) in [3]; 96.8% (active) in assay [4]; 86.5% (active) in assay [5]; 107% (active) in [6]. Besides, the inhibition in [7] was 97.1% (active); in [8], 97.3% (active); in [9] it was 62.2% (active); in assay [10], 51.1% (active).

Regarding `O=C(COC(=O)c1ccc[nH]c1=O)Nc1ccc(N2CCCCC2)cc1`, the inhibition was 54.4% (active) in assay [1]; 20.8% in assay [2]; 42.2% in assay [3]; 5.72% in [4]; 42.1% (active) in assay [5]; 55% (active) in [6]. Moreover, the inhibition in assay [7] is 41%; in [8], 6.65%; in [9], 45.1% (active); in assay [10] it was 90.5% (active).

Regarding `O=S(=O)(c1ccc(NC(=S)NCc2cccnc2)cc1)N1CCCCC1`, the inhibition in assay [1] is 91% (active); in assay [2], 72.3% (active); in assay [3], 77.6% (active); in assay [4] it was 65.2% (active); in assay [5] it was 90.8% (active); in assay [6], 102% (active). Also, the inhibition in assay [7] is 96.3% (active); in assay [8], 88.6% (active); in assay [9], 12.3%; in assay [10], 50.2% (active).

Consider `N#Cc1c(N)n(C2OC(CO)C(O)C2O)c2ncnc(N)c12` (stereo not given), for which the inhibition in [1] is 96% (active); in [2] it was 96% (active); in assay [3] it was 79.9% (active); in [4], 95.1% (active); in [5], 85.9% (active); in [6] it was 106% (active). For the same molecule, the inhibition in assay [7] is 95.6% (active); in assay [8], 96.3% (active); in assay [9] it was 62% (active); in assay [10], 66.3% (active).

`Cc1cc(C(=O)COC(=O)C2=COCCO2)c(C)n1-c1ccccc1`: the inhibition is 32.9% in assay [1]; 5.84% in assay [2]; -53.9% in assay [3]; -37.1% in assay [4]; 23.9% in assay [5]; -86.4% in assay [6]. Moreover, the inhibition in assay [7] is 26.1%; in assay [8], -34.8%; in assay [9], 68.8% (active); in assay [10], 66.6% (active).

For the molecule `COc1cc(SC)ccc1C(=O)Nc1nc2ccccc2[nH]1`, the inhibition is 92.1% (active) in [1]; 90% (active) in [2]; 85.9% (active) in [3]; 89.4% (active) in assay [4]; 95.1% (active) in assay [5]; 103% (active) in assay [6]. The inhibition in assay [7] was 96.5% (active); in assay [8], 92.6% (active); in assay [9], 96.4% (active); in assay [10], 99.5% (active).

In the case of `N#Cc1sc2nccc(Nc3ccccc3)c2c1N`, the inhibition is 87.1% (active) in [1]; 62.4% (active) in assay [2]; 62.9% (active) in assay [3]; 58.6% (active) in [4]; 32.5% (active) in [5]; 66.4% (active) in [6]. The inhibition is 48.8% (active) in [7], 79.6% (active) in assay [8], 4.1% in assay [9] and 52.2% (active) in assay [10].

Consider `Cc1ccc(C(=O)Nc2sc(C)c(-c3ccccc3)c2C(N)=O)cc1[N+](=O)[O-]`, for which the inhibition is 64% (active) in [1]; 50% (active) in assay [2]; 29.8% in [3]; 22.4% in assay [4]; 47.7% (active) in assay [5]; -41.3% in assay [6]. Further, the inhibition in [7] was 38.9%; in assay [8], 10.9%; in assay [9] it was 71.9% (active); in assay [10], 74.1% (active).

In general, inhibition refers to the drop in the measured response relative to a control, in per cent.

Source of the values: PubChem BioAssay.
